Hits are enriched below; roughly 1.8% of the tested compounds scored in any of these assays.
PAD4 FP inh: human PAD4 inhibitors, primary screen, biochemical, fluorescence polarization, 1536-well format | actives 0.41% (n = 330,000) | inhibition, % at 6.36 µM | recombinant PAD4, RCA probe fluorescence polarization | AID 485272, 2010;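 active = percent inhibition above a cutoff equal to the mean of all tested compounds plus 3 SD, cut at about 15% in these data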
Fam108B inh: mouse Fam108B serine hydrolase inhibitors, primary screen, counter-screen for RBBP9 inhibitor project, biochemical, fluorescence polarization | recombinant Fam108B, FP-Rh probe fluorescence polarization | inhibition, % at 9.51 µM | actives 0.33% (n = 300,000) | AID 1947, 2009;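 active = inhibition above the screen mean inhibition plus 3 SD, computed separately per campaign, cut at about 18% in these data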;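 note: inhibitors lower polarization as less probe binds the enzyme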
LYPLA2 inh: LYPLA2 inhibitors, primary screen, counter-screen for PME1 inhibitor project, biochemical, fluorescence polarization, FP-Rh probe ABPP | Acyl-protein thioesterase 2 (Homo sapiens), O95372 | recombinant LYPLA2 | inhibition, % at 5.9 µM | actives 0.38% (n = 320,000);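 active = inhibition above the screen-wide mean plus 3 SD, limit set per campaign, cut at about 26% in these data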
GSTO1 inh: inhibitors of recombinant GSTO1, primary screen, counter-screen for RBBP9 inhibitor project, biochemical, fluorescence polarization; activity-based probe fluorescence polarization; inhibition, % at 5.96 µM; actives 1.1% (n = 300,000);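 active = inhibition above the campaign mean inhibition plus 3 SD, cut at about 35% in these data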
Target sequence (P78417 whole entry, looked up): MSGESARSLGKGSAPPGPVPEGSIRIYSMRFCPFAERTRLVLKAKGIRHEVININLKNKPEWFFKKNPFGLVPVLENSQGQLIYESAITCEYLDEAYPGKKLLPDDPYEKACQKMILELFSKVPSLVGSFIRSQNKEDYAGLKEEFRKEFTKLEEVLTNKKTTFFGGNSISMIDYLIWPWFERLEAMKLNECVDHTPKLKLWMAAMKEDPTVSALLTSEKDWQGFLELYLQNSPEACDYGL
LYPLA1 counter: LYPLA1 inhibitors, primary screen, counter-screen for PME1 inhibitor project, biochemical, fluorescence polarization, FP-Rh probe ABPP; Acyl-protein thioesterase 1 (Homo sapiens), O75608; recombinant LYPLA1; AID 2174, 2009; actives 0.16% (n = 320,000); inhibition, % at 5.9 µM;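 active = inhibition above the mean of all tested compounds plus 3 SD, set per campaign, cut at about 14% in these data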;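 note: inhibitors block serine hydrolase probe labeling of LYPLA1 so polarization falls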
PME-1 inh: PME-1 inhibitors via competitive probe labeling, primary screen, biochemical, fluorescence polarization, FP-Rh probe, HTS | recombinant PME-1 | inhibition, % at 5.9 µM | Protein phosphatase methylesterase 1 (Homo sapiens), Q9Y570 | AID 2130, 2009 | actives 0.53% (n = 320,000);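 active = inhibition above the campaign mean of all compounds plus 3 SD, cut at about 26% in these data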;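 note: competitive labeling of PME-1 active site by serine hydrolase directed probe; inhibitors block probe labeling so polarization falls and inhibition rises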
Target sequence (Q9Y570 whole entry, looked up): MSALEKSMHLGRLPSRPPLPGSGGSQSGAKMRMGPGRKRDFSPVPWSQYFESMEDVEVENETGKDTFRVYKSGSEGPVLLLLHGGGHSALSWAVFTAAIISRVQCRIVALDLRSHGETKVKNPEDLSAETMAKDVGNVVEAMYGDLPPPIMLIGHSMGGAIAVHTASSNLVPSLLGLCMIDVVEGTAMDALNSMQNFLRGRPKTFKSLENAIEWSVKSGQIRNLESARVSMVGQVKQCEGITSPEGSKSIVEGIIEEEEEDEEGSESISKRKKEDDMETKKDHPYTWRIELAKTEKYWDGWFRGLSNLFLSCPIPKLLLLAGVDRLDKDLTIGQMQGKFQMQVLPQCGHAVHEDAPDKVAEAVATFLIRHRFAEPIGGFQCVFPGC
LYPLA2 confirm: LYPLA2 inhibitors, retest, confirmation, counter-screen for PME1 inhibitor project, biochemical, fluorescence polarization, FP-Rh probe ABPP; shares compounds with LYPLA2 inh; recombinant LYPLA2; inhibition, % at 5.9 µM; actives 72% (n = 1,100); AID 2232, 2010;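 active = mean inhibition across replicates above the hit cutoff set in the primary screen, cut at about 26% in these data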;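 note: blocked labeling of the enzyme by serine hydrolase FP-Rh probe lowers polarization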
LYPLA2 gel ABPP: LYPLA2 inhibitors in proteome, late-stage follow-up, gel-based competitive ABPP, fluorescence, assay provider; actives 30% (n = 150); AID 652029, 2013; inhibition, % at 20 µM; shares compounds with LYPLA2 inh; rhLYPLA2 in mouse brain proteome, gel ABPP FP-Rh;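 active = inhibition of LYPLA2 enzyme probe labeling above about 50%, limit read from the data; inactive = inhibition below that limit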;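 note: loss of FP-Rh probe labeling of the LYPLA2 gel band measured as band density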
Each line names hits and unclear results; the compound was inactive in the other large screens (follow-up assays come after a bar, where shown).

CCOC(=O)CSc1nc2sc3c(c2c(=O)[nH]1)CC(C)(CC)OC3 (configuration not stated)	none
O=C(/C=C/c1ccco1)N1CCN(C/C=C/c2ccccc2)CC1	LYPLA2 inh 27.0 | LYPLA2 confirm inactive
CC(CCC(C)C)=NNC(=S)Nc1cc(S(=O)(=O)N2CCOCC2)ccc1N1CCOCC1	none (no result: PAD4 FP inh, Fam108B inh, LYPLA2 inh, GSTO1 inh, LYPLA1 counter, PME-1 inh) | LYPLA2 gel ABPP 60.0
Cc1ccc(CN2CCN(/N=C/c3ccc(C(=O)O)cc3)CC2)cc1	none
COc1ccc2c(c1)C=Cc1ccccc1O2	none
Cc1ccc(Cl)cc1N1CCN(C(=O)CCCn2c(=O)c3cccn3c3cccnc32)CC1	LYPLA2 inh 38 | LYPLA2 confirm 34
Cc1cc(C(=O)OCC(=O)c2cccs2)c2ccccc2n1	LYPLA2 inh 31 | LYPLA2 confirm 43
Cn1nccc1C(=O)N1CCCC(N2CCN(c3cccc(C(F)(F)F)c3)CC2)C1 (configuration not stated)	LYPLA2 inh 54.0 | LYPLA2 confirm 52.5 | LYPLA2 gel ABPP inactive
COc1ccc(-n2nc(C(=O)NCC(=O)N3CCN(c4ccc(F)cc4)CC3)c3ccccc3c2=O)c(OC)c1	LYPLA2 inh 58 | LYPLA2 confirm 62 | LYPLA2 gel ABPP inactive
COc1cc(/C=N/NC(=O)C(NC(=O)c2ccccc2)c2n[nH]c(=O)c3ccccc23)ccc1OCC(N)=O (configuration not stated)	LYPLA2 inh 78 | LYPLA2 confirm 74
CC(=O)Nc1ccc(NC(=O)CCC(=O)OCC(=O)c2cccc([N+](=O)[O-])c2)cc1	none
COC(=O)C1=C(CS(=O)(=O)c2ccccc2)NC(=O)NC1c1ccc(OC)c(OC)c1 (configuration not stated)	LYPLA2 inh 32 | LYPLA2 confirm inactive
COCCNC(=O)CN(CCc1ccccc1)S(=O)(=O)c1ccc(Br)cc1	none
COc1ccc2c(c1)C(=O)[C@@H](O)[C@H](c1ccc(OC)c(Br)c1)O2	LYPLA2 inh 70 | LYPLA2 confirm 70 | LYPLA2 gel ABPP 63
CCC(C)NCC(=O)Nc1ccc(S(N)(=O)=O)cc1 (configuration not stated)	none
COc1ccc(N2CCN(c3ccnc4cc(Cl)ccc34)CC2)cc1	LYPLA2 inh 26 | LYPLA2 confirm inactive
COc1ccc(N2CCN(C(=O)c3ccc(C(C)(C)C)cc3)CC2)cc1	LYPLA2 inh 79 | LYPLA2 confirm 87 | LYPLA2 gel ABPP 86
COc1ccc(N2CCN(C(=O)c3ccc(Cn4c(=S)[nH]c5ccc(N6CCOCC6)cc5c4=O)cc3)CC2)cc1	LYPLA2 inh 75 | LYPLA2 confirm 72 | LYPLA2 gel ABPP inactive
O=C(CSc1nc(C(F)(F)F)cc(=O)[nH]1)Nc1cccc2ccccc12	none
O=C(OCC(=O)N1CCN(Cc2ccccc2)CC1)c1cc(Cl)ccc1[N+](=O)[O-]	LYPLA2 inh 39 (no result: Fam108B inh, GSTO1 inh) | LYPLA2 confirm 40
COc1cc(/C=C2\CCc3ccccc3C2=O)cc(OC)c1OC	LYPLA2 inh 27 | LYPLA2 confirm inactive
O=C(CSc1ccccc1)N1CCCC(N2CCN(c3cccc(Cl)c3)CC2)C1 (configuration not stated)	LYPLA2 inh 69 | LYPLA2 confirm 64 | LYPLA2 gel ABPP inactive
CC(C)C[C@H](NC(=O)[C@H](Cc1ccccc1)n1c(=O)[nH]c2ccccc2c1=O)C(=O)N1CCC[C@@H]1C(=O)O	none
Cc1occc1C(=O)N1CCCC(N2CCN(c3cccc(C(F)(F)F)c3)CC2)C1 (configuration not stated)	LYPLA2 inh 28 | LYPLA2 confirm 28
O=C(Nc1ccn(C2CC(OC(=O)c3ccccc3)C(CO)O2)c(=O)n1)c1ccccc1 (configuration not stated)	LYPLA2 inh 26 | LYPLA2 confirm inactive
O=C(NCCC1=CCCCC1)C1CCN(S(=O)(=O)c2ccccc2)CC1	LYPLA2 inh 28.1 | LYPLA2 confirm inactive
COc1cc(C(=O)Nc2ccc(N3CCN(C(=O)c4ccc(C)cc4)CC3)cc2)cc(OC)c1OC	LYPLA2 inh 38 | LYPLA2 confirm 50 | LYPLA2 gel ABPP inactive
C=CCOc1cccc(/C=N/NC(=O)CC(=O)NC2CCCCC2)c1	none
O=C(Nc1ccc(C(=O)N2CCN(c3ccc(F)cc3)CC2)cc1)C1=CSCCO1	none
OC(COC(c1ccc(F)cc1)c1ccc(F)cc1)CN1CCCC1 (configuration not stated)	none
COc1cc(NC(=O)CN2C(=O)CSc3ccc(S(=O)(=O)N4CCCC4)cc32)cc(OC)c1	LYPLA2 inh 28 | LYPLA2 confirm inactive
COc1ccc(CCNCc2cc(C)n(-c3ccc(OC)cc3)c2C)cc1	none
O=C1NN(c2cccc(Br)c2)C(=O)/C1=C/c1cccs1	none
COc1cc(/C=C2\C(=O)N(c3ccccc3)N=C2C)ccc1Oc1ccc([N+](=O)[O-])cc1[N+](=O)[O-]	PAD4 FP inh 44.1, LYPLA2 inh 30.7 | LYPLA2 confirm inactive
COc1cccc(N2CCN(C(=O)C3CCN(S(=O)(=O)c4ccc5c(c4)CC(C)N5C(C)=O)CC3)CC2)c1 (configuration not stated)	LYPLA2 inh 40 | LYPLA2 confirm 49
O=C1CCCN1CCC1CCN(C2CC(=O)N(c3ccc(Cl)cc3)C2=O)CC1 (configuration not stated)	LYPLA2 inh 33 | LYPLA2 confirm 35
CCN(CC)c1ccc(NC(=O)C2=CC=CN3CCS(=O)(=O)N=C23)cc1	none (no result: Fam108B inh, GSTO1 inh)
COc1cc(OC)cc(-c2nnc(SCC(=O)N(C(C)C)C(C)C)o2)c1	none
CCCOc1ccc(C(=O)NNC(=S)NC(=O)c2cc(-c3ccc(Cl)cc3)nc3ccccc23)cc1	none
O=C(c1ccc(OC2CCN(CCc3ccccc3)CC2)cc1)N1CCCC(CCCO)C1 (configuration not stated)	LYPLA2 inh 65 | LYPLA2 confirm 51 | LYPLA2 gel ABPP inactive
O=C(CCCC(=O)c1ccc(F)cc1)c1ccc(F)cc1	none
COc1ccccc1N1CCN(C(=O)c2ccc(-c3ccc(Cl)cc3)o2)CC1	none (no result: Fam108B inh, GSTO1 inh)
COc1cccc(CN2CCN(S(=O)(=O)c3ccc(Cl)s3)CC2)c1	none
CN(CC(=O)Nc1ccc(F)cc1)C(=O)CCc1ccccc1	none
O=C(O)C1CCN(C(=O)CCN2C(=O)S/C(=C\c3ccccc3)C2=O)CC1	none

Source: PubChem (The Scripps Research Institute Molecular Screening Center)
